# Epigenetic reg = Quantitative High-Throughput Screen for Regulators of Epigenetic Control | murine LDR cells, GFP reporter derepression, 30 h | Potency, µM (titrated, usually from 53.9 µM), actives largely listed as activators | 280,000 tested, 0.2% active; also: nearly all actives have a fitted effect of over 60% in size
#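 Readout is the number of GFP-expressing murine LDR cells, counted by cytometry following washing. Cells were treated with compound for 30 h at 37 C; the stably integrated CMV-GFP locus is normally silent.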
# PINK1 expr mod = A Quantitative High throughput Screen to Identify Chemical Modulators of PINK1 Expression; AID 624263, 2012; PINK1 immunofluorescence, high-content cytometry, 24 h; 410,000 tested, 0.2% active; Potency, µM (series often up to 76.6 µM), actives largely listed as activators; active = well fitted activation curve with a large enough effect; inconclusive = small, poorly fitted or top-dose-only effect; cell line not stated here; also: nearly all actives have a fitted effect of over 65% in size
#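 Compound titrations (5 concentrations, 24 h) on a stable cell line; DMSO and CCCP controls. Endpoint: fixed-cell PINK1 immunofluorescence with mitochondrial, cell and nuclear markers, scanned by microplate cytometer.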
# ClpP mod = qHTS Assay for Activators of ClpP | ATP-dependent Clp protease proteolytic subunit (Bacillus subtilis (strain 168)), P80244 | purified B. subtilis ClpP, FRET peptide cleavage, 20 min | Potency, µM (titrated, usually from 57.5 µM) | 340,000 tested, 1.9% active | AID 651965, 2013; active = well fitted falling curve with a large enough effect; inconclusive = small, poorly fitted or top-dose-only effect; inactive = no such curve, though single readings can be large or run the other way; also: the source files actives as falling curves though it sought activators and does not explain the sign; nearly all actives have a fitted effect of over 65% in size
# Target sequence (P80244 whole entry, looked up): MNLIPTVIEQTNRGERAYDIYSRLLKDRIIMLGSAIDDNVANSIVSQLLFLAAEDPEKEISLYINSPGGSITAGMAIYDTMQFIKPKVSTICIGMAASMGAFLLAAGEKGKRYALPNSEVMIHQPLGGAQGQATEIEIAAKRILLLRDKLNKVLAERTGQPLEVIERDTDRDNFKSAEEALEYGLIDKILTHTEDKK
#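 Purified B. subtilis ClpP, 10 microg/mL final in Tris/HCl pH8 with KCl, BSA, glycerol and Tween-20, cleaved an Abz/nitrotyrosine-quenched decapeptide. Fluorescence (ex 320, em 430) was read at 0 and 20 min at room temperature. Delta was normalized to 5.8 microM ADEP and DMSO/no-enzyme controls.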
# VP16 counter = VP16 counterscreen qHTS for inhibitors of ROR gamma transcriptional activity; 310,000 tested, 3.5% active; Potency, µM (titrated, usually from 53.6 µM), hits mostly inhibitors; Drosophila S2 Gal4-VP16 UAS-luciferase, luminescence, 20 h;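 also: Gal4-VP16 expression switched on by copper sulfate through the metallothionein promoter; nearly all actives have a fitted effect of over 50% in size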
# RORgamma inh = qHTS for inhibitors of ROR gamma transcriptional activity; AID 2551, 2010; Nuclear receptor ROR-gamma (Mus musculus), P51450; Potency, µM (top dose mostly 53.6 µM), hits mostly inhibitors; 310,000 tested, 5.4% active; Drosophila S2 Gal4-RORgamma UAS-luciferase reporter, 20 h; also: nearly all actives have a fitted effect of over 60% in size
# Target sequence (P51450 whole entry, looked up, the tested form may be a part): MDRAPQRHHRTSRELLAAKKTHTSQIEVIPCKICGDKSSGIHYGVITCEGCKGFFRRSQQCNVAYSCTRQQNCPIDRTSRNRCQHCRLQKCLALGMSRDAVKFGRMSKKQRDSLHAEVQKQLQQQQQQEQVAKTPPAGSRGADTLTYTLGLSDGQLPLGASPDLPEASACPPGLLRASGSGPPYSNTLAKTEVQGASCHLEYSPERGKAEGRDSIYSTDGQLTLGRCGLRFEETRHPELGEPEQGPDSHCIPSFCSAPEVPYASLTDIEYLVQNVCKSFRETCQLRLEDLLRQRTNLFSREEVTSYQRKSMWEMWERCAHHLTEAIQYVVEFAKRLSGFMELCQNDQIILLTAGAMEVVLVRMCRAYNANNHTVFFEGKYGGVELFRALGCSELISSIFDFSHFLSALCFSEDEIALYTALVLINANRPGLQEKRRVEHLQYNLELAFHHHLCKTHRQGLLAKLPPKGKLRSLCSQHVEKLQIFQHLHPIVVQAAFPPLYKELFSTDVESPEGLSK
#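 In this cell-based reporter format, copper sulfate (700 uM final) drives Gal4–ROR gamma fusion expression from a metallothionein promoter in Drosophila Schneider cells; compounds preincubated 1 hr, reporter read after 20 hr at ambient temperature.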
# Sfp PPTase inh = qHTS Assay for Inhibitors of Bacillus subtilis Sfp phosphopantetheinyl transferase (PPTase) | Biochemical Sfp PPTase activity, qHTS | AID 1490, 2009 | 310,000 tested, 3.5% active | Potency, µM, actives largely listed as inhibitors | 4'-phosphopantetheinyl transferase ffp (Bacillus subtilis), Q9F4F7;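 also: the enzyme is Sfp with the accession as filed and its product quenches rhodamine fluorescence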
#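 With Hepes-Na pH 7.6 buffer containing 10 mM MgCl2, Sfp (15 nM) modified BHQ-2-YbbR (12.5 uM) using rhodamine-CoA (5 uM). Two reads 30 minutes apart at 525/598 nm yielded each well's rate.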
# A number is an active result; 0 = inactive; ? = inconclusive; - = no result shown; [ ] = remark or other dose. Most compounds without a hit are left out; they make up all but 8.1% or so of the library. Unless noted, calls follow the shape of the dose curve; as a rule, active = well fitted curve in the direction sought with a large enough effect; inconclusive = small, poorly fitted or top-dose-only effect, or another doubt; inactive = no such curve, though single readings can be large; an effect the other way counts as inactive or inconclusive.
SMILES,Epigenetic reg,PINK1 expr mod,ClpP mod,VP16 counter,RORgamma inh,Sfp PPTase inh
Cc1c(C(=O)N(Cc2ccc(Cl)cc2)CC2CCCO2)oc2ccc(F)cc12 (stereo unspecified),0,0,0,-,-,-
FC(F)(F)c1cnc(NNC(=S)Nc2ccccc2Cl)c(Cl)c1,0,?,0,10µM,?,0
COc1cc(/C=C/C(=O)N2CCC=CC2=O)cc(OC)c1OC,0,0,0,7.9µM,3.5µM,0
CCCCC(=O)Nc1c(-c2ccc(OC)c(OC)c2)c(=O)c2ccccc2n1C,-,0,0,0,0,0
Cc1ccc2nc(C)/c(=N\O)c(C)nc2c1,0,0,0,0,11µM,0
CCc1ccccc1NC(=S)NCc1cccn1C,0,0,0,11µM,13µM,0
C=C(C)COc1ccc(-c2nc(N)ncc2-c2ccc(Br)cc2)c(O)c1,-,0,0,0,0,0
Cc1ccc(-c2nnc3c4ccccc4c(C)nn23)cc1NC(=O)c1ccccc1,0,0,0,-,-,-
Cc1ccc(C)c(-c2nnc(NC(=O)C3=COCCO3)o2)c1,-,0,-,-,-,-
Cc1cccc(NC(=O)N[C@@H](C)C(=O)O)c1,0,0,15.8µM,0,0,0
Clc1nc(Nc2ccccc2)nc(Nc2ccccc2)n1,0,0,31.6µM,?,0,0
CCOC(=O)c1c(-c2ccccc2)csc1NC(=O)c1nn(CC)cc1Br,0,-,31.6µM,0,0,0
CCc1nnc(N/N=C/c2cc(Br)c(O)cc2O)n1N,-,0,-,11µM,10µM,50µM
CSc1ccccc1C(=O)Nc1cccc([N+](=O)[O-])c1,0[10.1 µM],0,0,0[10 µM],0,0
CCOc1ccc(-c2nnc(SCC(=O)Oc3ccccc3)o2)cc1,0,0,0,-,-,-
Cc1ccc(-c2cn3c(n2)sc2cc(C(=O)NC4CCCc5ccccc54)ccc23)cc1 (stereo unspecified),0,0,?,-,-,-
O=C(CN1C(=O)CSc2ccc(S(=O)(=O)N3CCCC3)cc21)NCc1ccc(Cl)cc1,0,0,0,-,-,-
CCOC(=O)c1cc2c(=O)n3ccccc3nc2n(CC2CCCO2)c1=NC(=O)c1ccc(OCC)cc1 (stereo unspecified),0,0,0,-,-,-
O=C(CN1CCN(S(=O)(=O)c2ccc(Br)cc2)CC1)c1ccc(O)c(O)c1,-,0,0,0,0,79.4µM
O=C(N/N=C\c1ccc(Cl)s1)C1COc2ccccc2O1 (stereo unspecified),0,0,0,0.89µM,0.63µM,0
Cc1ccc(-c2ccc(/C=N/N=C3/NC(=O)C(CC(=O)O)S3)o2)c([N+](=O)[O-])c1 (stereo unspecified),0,0,0,0,0,20µM
COc1ccc2[nH]cc(S(=O)(=O)c3ccc(F)cc3)c(=O)c2c1,0,0,?,?,0,0
Cc1cccc(N2CCN(C(=O)CS(=O)(=O)Cc3nc(-c4ccccc4C)oc3C)CC2C)c1 (stereo unspecified),0,0,?,-,-,-
C/C(=N/NC(=S)Nc1cccc(C)c1)c1cccc([N+](=O)[O-])c1,?,0,0,10µM,2.8µM,0
O=C(NCCc1cccs1)c1ccc(Cn2c(SCc3ccccc3)nc3cccnc32)cc1,0,0,0,-,-,-
SMILES,Epigenetic reg,PINK1 expr mod,ClpP mod,VP16 counter,RORgamma inh,Sfp PPTase inh
COc1cc(-c2cc(OC)c3c(C)oc(C)c3c(=O)c2)ccc1OC(=O)c1cccc(Cl)c1,?,0,0,-,-,-
COC(=O)c1ccc(N2CCCCC2)c(NS(=O)(=O)c2ccc(C)cc2)c1,0,0,0,0,0,0
CC1CC2(CC(C)(C(=O)CSc3n[nH]c(-c4ccccc4Cl)n3)OC2=O)C(=O)O1 (stereo unspecified),0,0,0,?,10µM,0
Cc1ccc(NC(=O)CN2C(=O)N/C(=C/c3ccco3)C2=O)cc1,0,0,0,0,0,45µM
O=c1cc(-c2ccccc2Cl)oc2ccc([N+](=O)[O-])c(O)c12,0,0,0,0,0,0
Cc1cc(C)cc(NC(=S)/N=C(\N)Nc2nc(C)c3ccccc3n2)c1,0,0,0,3.2µM,2µM,0
CC(C)(C)OC(=O)N1CCC(c2c(C(=O)NCc3ccco3)cnn2-c2ccccc2)CC1,0,0,0,-,-,-
O=C(O)[C@@H](c1ccccc1)N1Cc2ccccc2C1=O,0,0,0,0,0,28µM
CCn1c(CSc2nc3ccccc3s2)n[nH]c1=S,0,0,0,10µM,2.5µM,0
Cc1nn(C(=O)c2cccc(F)c2)c(C)c1S(=O)(=O)N1CCOCC1,0,0,0,-,-,-
O=C(Nc1ccc(-c2nc3c(ccc4ccccc43)o2)cc1)c1ccco1,0,?,13µM,?,?,0
COc1ccc(C(=O)O)c(O)c1OC,0,0,-,0,0,0
CCS(=O)(=O)N1CCC(n2c(C(F)(F)F)nc3cccnc32)CC1,0,0,0,-,-,-
Cc1ccc(/C=N/n2c(C3CCCCC3)n[nH]c2=S)o1,0,0,0,?,11.2µM,0
CC1C/C(=N/N2C(=O)CSC2=S)CC(C)(C)C1 (stereo unspecified),0,0,0,0,10µM,0
Cc1ccc(NC(=O)c2cc(=O)[nH]c3ccccc23)cc1,-,0,0,0,0,0
COC(=O)c1cccc(NC(=O)Cn2cnc3ccccc3c2=O)c1,0,0,0,0[0.365 µM],0,0
CCN(C(=O)NCc1noc2ccccc12)c1cc(C)ccc1C,0,0,0,-,-,-
O=C1Nc2ccc(S(=O)(=O)NCCCO)c3cccc1c23,-,0,0,0,0,0
O=C(O)CCC(=O)Nc1ccc(-c2nnc(-c3ccco3)o2)cc1,0,0,0,0,0,0
Cc1cccc(C(=O)N2CCCCCC2)c1,0,0,0,0,0,0
O=C(COC(=O)c1cc(-c2cccs2)nc2ccccc12)NCc1ccco1,0,0,?,?,0,22µM
Cc1cc(Cl)ccc1NC(=O)c1cc2ccccn2n1,0,0,0,-,-,-

# From PubChem BioAssay
